Experimental data reported in PubChem BioAssay AID1619 (SRMLSC, 2009).
Hit rate of the full screen: of about 220,000 compounds, about 830 (0.38%) were called active.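 Rule for the calls: active = compound inhibiting the enzyme by more than half at any dose during confirmatory dose-response retesting; inconclusive = strong single-dose inhibitors picked by rank but not retested; inactive = the rest.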 The list is a sample of the results. Measured potencies and affinities stand elsewhere.

biological target: Leucine aminopeptidase (Plasmodium falciparum (isolate 3D7)) (UniProt Q8IL11); test: P. falciparum M17LAP inhibitors, primary screen, biochemical, fluorogenic H-Leu-NHMec substrate, 1536-well (AID 1619); conditions: recombinant M17LAP, H-Leu-NHMec fluorogenic kinetic assay; at 30 µM; stronger effect = higher value;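 note: plate controls were full reaction with DMSO carrier for no effect and no enzyme background for full effect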
Sequence (Q8IL11 whole entry, looked up): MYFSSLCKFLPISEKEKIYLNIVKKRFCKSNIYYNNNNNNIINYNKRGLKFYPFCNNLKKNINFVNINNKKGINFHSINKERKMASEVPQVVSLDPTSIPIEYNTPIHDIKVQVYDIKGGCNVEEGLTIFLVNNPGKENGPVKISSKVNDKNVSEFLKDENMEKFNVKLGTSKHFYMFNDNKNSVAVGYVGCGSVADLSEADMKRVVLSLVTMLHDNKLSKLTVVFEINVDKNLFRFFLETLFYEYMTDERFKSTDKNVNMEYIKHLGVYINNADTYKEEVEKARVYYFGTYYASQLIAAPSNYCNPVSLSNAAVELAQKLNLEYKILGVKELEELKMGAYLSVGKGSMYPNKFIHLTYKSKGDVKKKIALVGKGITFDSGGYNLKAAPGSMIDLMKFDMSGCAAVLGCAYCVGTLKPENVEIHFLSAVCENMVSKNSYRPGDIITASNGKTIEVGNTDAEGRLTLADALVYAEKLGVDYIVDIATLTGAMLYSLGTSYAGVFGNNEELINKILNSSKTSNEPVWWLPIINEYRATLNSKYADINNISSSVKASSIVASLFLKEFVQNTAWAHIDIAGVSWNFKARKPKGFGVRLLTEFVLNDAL

inhibition, inactive:
CCOc1ccc(NC(=S)NNC(=S)Nc2cccc(C(F)(F)F)c2)cc1 -5.94%, O=C(NCc1ccco1)c1cc(-c2ccccn2)nc2ccccc12 6.45%, Cc1ccc(S(=O)(=O)Nc2ccccc2C(=O)OC(C)C(=O)Nc2ccc3ccccc3c2)cc1[N+](=O)[O-] (stereo unspecified) -9.25%, COc1ccc(NC(=O)c2ccccc2NS(=O)(=O)c2ccc(C)cc2)c([N+](=O)[O-])c1 2.55%, COc1ccc(NC(=S)NNc2ccc([N+](=O)[O-])cc2S(=O)(=O)Nc2ccc(C)cc2C)cc1 4.17%, O=C(O)c1ccccc1Nc1ccc(OC(F)F)cc1 18.9%, Cc1ccc(NC(=O)C(C)[n+]2ccccc2)cc1[N+](=O)[O-] (stereo unspecified) -17.4%, CCOC(=O)c1nn(-c2ccc(Br)cc2)cc1C(=O)c1cccc2ccccc12 2.03%, O=C(O)CC12CC3CC(C1)CC(n1ncc(NCc4ccccc4Cl)c(Cl)c1=O)(C3)C2 23.6%, O=C(O)C12CC3CC(C1)CC(n1ncc(NCc4ccco4)c(Cl)c1=O)(C3)C2 1.68%, O=c1c(Cl)c(NCc2ccccc2)cnn1C12CC3CC(CC(C3)C1)C2 -15.7%, O=C(O)Cc1ccc(Nc2cnn(C34CC5CC(CC(CC(=O)O)(C5)C3)C4)c(=O)c2Cl)cc1 23.1%, O=c1c(Cl)c(NCc2ccc(F)cc2)cnn1C12CC3CC(CC(C3)C1)C2 18.3%, O=c1c(Cl)c(NCc2ccc(F)cc2Cl)cnn1C12CC3CC(CC(C3)C1)C2 -15.2%, O=C(O)CC12CC3CC(C1)CC(n1ncc(NCc4ccccc4)c(Cl)c1=O)(C3)C2 8.41%, O=C(O)CC12CC3CC(C1)CC(n1ncc(NCc4ccco4)c(Cl)c1=O)(C3)C2 7.19%, COc1ccccc1N1CCN(C(=O)COc2ccc(Cl)cc2Br)CC1 1.89%, CCOC(=O)C1CCN(C(=O)Nc2ccc(OC(F)(F)F)cc2)CC1 7.03%, O=C(c1cc2cccc([N+](=O)[O-])c2oc1=O)N1CCOCC1 14.7%, CCOC(=O)c1c(C)[nH]c(C)c1C(=O)COC(=O)/C=C/c1cccc(C(F)(F)F)c1 -1.01%, Cc1cc(C)c(OC2(c3ccccc3)OC(=O)c3ccccc32)c(C)c1 (stereo unspecified) -10.6%, Cc1ccccc1/C=N/N=C1/NC(=O)CCS1 23.8%, CN1CCC(=NNC(=O)C(=O)Nc2ccc(F)cc2)CC1 13.2%, COc1cccc(CNC(=O)CCNS(=O)(=O)c2cccc3nsnc23)c1 -1.94%, Cn1cccc1Cc1nnc(SCC(=O)N2CCc3ccccc32)n1CCc1ccccc1 36.6%, O=C(N/N=C/c1cccc([N+](=O)[O-])c1)c1cc(-c2ccc3c4c(cccc24)CC3)n[nH]1 -2.54%, O=C(N/N=C/c1ccccc1C(=O)O)c1cc(-c2ccc3c4c(cccc24)CC3)n[nH]1 91.8%, CC(C)=CC(=O)Nc1ccc(OCc2ccccc2)cc1 2.98%, O=C(NCC1CCCO1)/C(=C\c1cccc([N+](=O)[O-])c1)NC(=O)c1ccccc1 (stereo unspecified) -4.67%, O=C(O)Cn1c(=O)cnc2ccccc21 -13.7%, CC(C)C1N=C2c3ccccc3N=C(SCC(=O)NCCc3ccc(S(N)(=O)=O)cc3)N2C1=O (stereo unspecified) -29.1%, CC(C)C1N=C2c3ccccc3N=C(SCC#N)N2C1=O (stereo unspecified) -5.52%, CNC(=O)c1c2c(nc3ccc(Br)cc13)CCCC2 -4.18%, Cc1cccc(OCC(=O)Nc2ccc3c4c(cccc24)CC3)c1C 6.88%, O=C(CSc1nc2ccccc2c(=O)n1-c1ccc(F)cc1)Nc1ccc2c(c1)CCC2 13.5%, Cc1nnc(SCC(=O)Nc2ccc3c4c(cccc24)CC3)n1C 0.6%, Cc1ccc(-n2c(SCC(=O)Nc3ccc4c5c(cccc35)CC4)nc(O)cc2=O)cc1 26.7%, COc1ccc(-n2c(SCC(=O)Nc3cccc4ccccc34)nc(O)cc2=O)cc1 -2.11%, Cc1ccc(-n2c(SCC(=O)Nc3ccc4c5c(cccc35)CC4)nc(O)c(C)c2=O)cc1 39%, Cc1ccccc1Cn1nc(C)c(NC(=O)C2c3ccccc3Oc3ccccc32)c1C -14%, CCN(CC)C(=O)c1ccc(-c2nnc(OC)c3ccccc23)cc1 -4.54%, COC(=O)c1c(-c2cccs2)csc1NC(=O)c1cccnc1 15.9%, CCCn1c(SCC(=O)N2c3ccccc3Sc3ccccc32)nc2ccccc21 -2.24%, CC1CCCCN1Cc1c(C#N)c2ccccc2n1C (stereo unspecified) -2.84%, Cc1c(Cl)c(C(F)F)nn1CC(=O)NC1C(=O)N2C(C(=O)O)=C(CSc3nnnn3C)CSC12 (stereo unspecified) 11.3%, Cc1nnc(SCC2=C(C(=O)O)N3C(=O)C(NC(=O)Cn4nc(C(F)F)cc4C)C3SC2)s1 (stereo unspecified) 47.7%, O=C(Nc1ccc(Oc2cccc3ccccc23)cc1)c1ccco1 -4.51%, CCN1C(=O)CC(N2CCN(c3ccc(C(=O)c4ccncc4)cc3)CC2)C1=O (stereo unspecified) 31.2%, CC(=O)NC(C(=O)OCC(=O)N(c1ccccc1)c1ccccc1)C(C)C (stereo unspecified) 0.51%, Cc1cc(N2CCCC2)ccc1/C=C1\NC(=S)N(C)C1=O -1.37%, Cc1cc(N2CCCC2)ccc1/C=C1/C(=O)N(C)C(=S)N1C 1.26%, COc1cc2c(cc1OC)C(C(=O)N1CCCCC1)C(c1ccccc1F)N(C)C2=O (stereo unspecified) 2.89%, S=c1cnc2ccccc2[nH]1 6.02%, N#CCCn1cc(C(=O)N2CCCCC2)c(-c2cccc([N+](=O)[O-])c2)n1 4.89%, CC1(C)CC(=O)C(C(C2=C(O)CC(C)(C)CC2=O)c2ccc(Cl)c([N+](=O)[O-])c2)C(=O)C1 (stereo unspecified) 7.5%, CN(C)/C=N/c1sc2c(c1C#N)CCCC2 0.79%, CN(C)/C=N/c1sc2c(c1C#N)CCCCC2 5.07%, COc1cc(CNC2CCCC2)cc(Cl)c1OCc1ccccc1F -3.97%, CC(NC(=O)c1ccc(Br)cc1)c1ccccc1 (stereo unspecified) 12.4%, Cc1nc(-c2cccc(Cl)c2)n[nH]1 -5.31%, CCn1c(-c2cccc(Cl)c2)n[nH]c1=S 6.53%, COC(=O)CN1C(=O)C(O)(CC(=O)c2ccc(Cl)cc2)c2ccccc21 (stereo unspecified) 12.1%, C/C(=N/NC(=O)CSCc1ccc(Cl)cc1)c1cccc(NC(=O)c2ccccc2)c1 -0.71%, CN(C)C(=S)Nc1cccc(-c2n[nH]c(=S)o2)c1 4%, O=C(CN1C(=O)CSc2ccccc21)Nc1ccc2c(c1)OCCO2 12.7%, O=C(CN1C(=O)c2cccc3cccc1c23)Nc1ccc2c(c1)OCO2 31.3%, CC1CC(=O)N(CC(=O)Nc2ccc3c(c2)OCCO3)c2ccccc2S1 (stereo unspecified) 51.7%, O=C(CCN1C(=O)c2ccccc2C1=O)Nc1ccc2c(c1)OCCO2 10.7%, O=C(CN1C(=O)CCSc2ccccc21)Nc1ccc2c(c1)OCO2 48.6%, CC1CC(=O)N(CC(=O)NCc2ccc3c(c2)OCO3)c2ccccc2S1 (stereo unspecified) 24%, O=C(CCCNS(=O)(=O)c1cccs1)N1CCc2ccccc2C1 -15.3%, COc1ccccc1C(=O)N(NC(=O)Oc1ccccc1)C(C)(C)C -4.52%, COc1cc(/C=N/NC(=O)c2nonc2N)cc(OC)c1OC 12.6%, S=C(Nc1ccccc1)N(CCN1CCOCC1)Cc1cccc(Cl)c1 3.82%, CCOC(=O)c1[nH]c2ccc(Br)cc2c1NC(=O)CCN1CCCC(C)C1 (stereo unspecified) 19.3%, CCC(C)(C)NC(=O)CN(C(=O)c1snc(C(N)=O)c1N)c1ccc(OC)c(OC)c1 -0.26%, COC(=O)c1ccc(Cl)c(NC(C)=O)c1 4.44%, CCc1ccccc1NC(=O)CSc1n[nH]c(C)c1[N+](=O)[O-] -11.3%, O=C(CSc1ccccn1)Nc1cccc2ccccc12 6.7%, Cn1cnnc1SCC(=O)Nc1ccc(Br)cc1F 4.31%, CC(C)n1cnnc1SCC(=O)Nc1ccc(Br)cc1F -3.86%, COC(=O)c1ccc(Cl)c(NC(=O)CN2CCN(C)CC2)c1 -7.62%, CCCn1c(SCC(=O)Nc2ccccc2CC)nnc1C(C)C -2.04%, O=C(CSCC(=O)Nc1cccc2ccccc12)Nc1cccc2ccccc12 -9.94%, C/C(=C\C(=O)c1ccccc1)Nc1ccc2c(c1)OCO2 -1.02%, CCOC(=O)c1cnc(SC)nc1Oc1cccc(NS(=O)(=O)c2ccccc2)c1 12.5%, COc1ccc(-c2nc(C)c(C(C)=O)n2O)cc1[N+](=O)[O-] 39.5%, O=C(COn1nnc2ccc(C(F)(F)F)cc21)Nc1c(Cl)cccc1Cl -14.4%, FC(F)(F)c1ccnc(NCc2ccco2)n1 5.81%, O=C(CN1C(=O)S/C(=C\C=C\c2ccccc2)C1=O)Nc1ccc(O)cc1 9.74%, O=C(CN1C(=O)S/C(=C\C=C\c2ccccc2)C1=O)Nc1ccc(C(=O)O)cc1 15.3%
